Laboratory results: the supplement of paper PMC12636033
± gives the standard deviation of the averaged measurements. The full ranking holds about 33,000 sequences; the median of “E-score (rank enrichment, -0.5 to 0.5)” is about -0.0043, and the highest 2% start at about 0.24. Many of the other results were omitted from the sample, so the highest values are more common in it than they were.

Tested on: 2Sp-muMax20 (muMax20 with two 2,6-bis(methyl)pyridine Cys staples)
Experiment: PBM 8-mer E-score (E-score (rank enrichment, -0.5 to 0.5)); higher = stronger preferential binding
Description: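 Protein binding microarray (universal PBM chip covering all 10-mers in fixed probe flanks) with chemically synthesized human Max(13-93) bHLH-LZ analogs (not full-length Max) bearing noncanonical residues (hArg, Tha, Aib, Nle at 65) and aromatic Cys staples. Read-out per 8-mer (and its reverse complement): E-score (rank-based enrichment, -0.5 to 0.5) and Z-score of median probe intensity.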

| Sequence | PBM 8-mer E-score |
| --- | --- |
| AGCGCGCC | 0.123 ± 0.087 |
| GGCGGGAA | 0.0758 ± 0.012 |
| CGTATACA | 0.0425 ± 0.12 |
| TAGTTATA | 0.255 ± 0.0097 |
| ATCAATTA | 0.28 ± 0.041 |
| CGTGCACG | 0.338 ± 0.0045 |
| GTGTGGAA | 0.118 ± 0.01 |
| CGAGAAAA | -0.0823 ± 0.086 |
| GTTCTACA | 0.0307 ± 0.072 |
| AGTTCCCC | -0.0334 ± 0.025 |
| CGGGTATA | 0.0393 ± 0.086 |
| TGTATGAA | 0.0767 ± 0.054 |
| ATGATAGC | 0.278 ± 0.023 |
| ATGTGGCG | 0.0809 ± 0.017 |
| ACCATATA | 0.23 ± 0.082 |
| GGGGTGAC | 0.0455 ± 0.096 |
| CACGCGTG | 0.376 ± 0.015 |
| CAACCCCA | 0.264 ± 0.035 |
| CCTGATTA | 0.0465 ± 0.018 |
| GTGTACTA | 0.0822 ± 0.031 |
| AATTGCCG | -0.00487 ± 0.03 |
| GACGGGCA | -0.0942 ± 0.011 |
| GAAATTTC | 0.114 ± 0.052 |
| AACTATAA | 0.199 ± 0.015 |
| AAATATAG | 0.148 ± 0.036 |

| Sequence | PBM 8-mer E-score |
| --- | --- |
| ATGGGGCC | -0.0651 ± 0.11 |
| AATTTGGG | 0.254 ± 0.017 |
| CCACAACA | -0.0195 ± 0.008 |
| TCGCGCGA | 0.265 ± 0.11 |
| AGACATAG | 0.0229 ± 0.087 |
| GTAACATA | 0.177 ± 0.016 |
| CCGGTCCC | -0.358 ± 0.035 |
| AGCATGCC | 0.0906 ± 0.028 |
| ACCGAAAA | -0.0179 ± 0.15 |
| TGACCTCA | -0.183 ± 0.016 |
| ATTTCAGA | 0.0234 ± 0.035 |
| ACCCCTCC | 0.246 ± 0.0062 |
| CCACAGTA | 0.0513 ± 0.067 |
| CGTTACGC | -0.173 ± 0.044 |
| ACACCGAG | -0.219 ± 0.031 |
| CCATTGTA | 0.214 ± 0.022 |
| CAGAAAAG | 0.0222 ± 0.11 |
| AGTACAAA | 0.134 ± 0.1 |
| ATTAATGG | 0.0949 ± 0.013 |
| ACTTGATG | 0.0152 ± 0.0016 |
| AATGATAT | 0.241 ± 0.01 |
| AATAAAAT | 0.103 ± 0.12 |
| GTAAACTA | 0.175 ± 0.032 |
| GCATAATA | 0.2429 ± 0.0015 |
| CATGTTAC | 0.256 ± 0.018 |

| Sequence | PBM 8-mer E-score |
| --- | --- |
| GCATGATA | 0.226 ± 0.0026 |
| GAAAGTCA | -0.0504 ± 0.065 |
| ACTGTGCC | 0.0364 ± 0.042 |
| AGTCACGG | -0.147 ± 0.052 |
| TAATATGA | 0.135 ± 0.072 |
| GCATGTGA | 0.183 ± 0.082 |
| GATTCACA | 0.0451 ± 0.093 |
| AACCACGT | 0.288 ± 0.032 |
| GGCAACGA | -0.123 ± 0.0029 |
| ACATATGG | 0.0892 ± 0.04 |
| ATTACAGG | 0.312 ± 0.042 |
| ACAAGTCT | 0.287 ± 0.028 |
| ACCATGTC | 0.0986 ± 0.05 |
| AGTGTACA | 0.138 ± 0.071 |
| AATCAGCT | 0.279 ± 0.013 |
| GTACCAAC | -0.0554 ± 0.078 |
| TAATGTGA | 0.266 ± 0.01 |
| GTAGAATA | 0.253 ± 0.0027 |
| GACAATAC | 0.144 ± 0.15 |
| TAATACGA | -0.0384 ± 0.02 |
| GGCGCTAA | -0.136 ± 0.035 |
| ACATATGC | 0.0823 ± 0.085 |
| CTACCCCC | -0.195 ± 0.12 |
| TATGCCGA | -0.0358 ± 0.062 |
| ATACAGTG | 0.248 ± 0.065 |

| Sequence | PBM 8-mer E-score |
| --- | --- |
| CGCCCCAG | 0.0339 ± 0.02 |
| AATACTTA | 0.05682 ± 0.00026 |
| AATTACCA | 0.171 ± 0.012 |
| CCTAGTTA | 0.0579 ± 0.045 |
| GGCCTAGA | -0.101 ± 0.039 |
| CACTCAGG | 0.00926 ± 0.0019 |
| CTATGGAG | 0.0519 ± 0.034 |
| ATTAATTC | 0.229 ± 0.026 |
| AAGGCATT | -0.0085 ± 0.05 |
| TCATTTCA | 0.171 ± 0.068 |
| CGGCTTCC | -0.166 ± 0.13 |
| CTCTTAGA | -0.116 ± 0.051 |
| ACACAAAC | 0.271 ± 0.025 |
| AATTTATA | 0.27046 ± 0.00013 |
| AACGCGAG | 0.0185 ± 0.046 |
| ACGGGGCT | -0.148 ± 0.019 |
| AATGAATG | 0.24 ± 0.098 |
| GACATCTC | -0.202 ± 0.052 |
| ACGATCGC | 0.0237 ± 0.025 |
| CGATTGCA | 0.000985 ± 0.025 |
| ATAAGGAA | -0.0884 ± 0.043 |
| CCGAATAA | 0.0378 ± 0.031 |
| ACACGCGT | 0.272 ± 0.021 |
| ATAATTCG | 0.221 ± 0.06 |
| TATCTTGA | 0.123 ± 0.099 |

| Sequence | PBM 8-mer E-score |
| --- | --- |
| AAACGTGT | 0.077 ± 0.06 |
| ACCCCGCC | 0.284 ± 0.099 |
| CTCTCAAA | -0.015 ± 0.005 |
| AGTAGAAA | 0.142 ± 0.006 |
| AACGCGTA | -0.0641 ± 0.026 |
| CTGAACAA | -0.00871 ± 0.029 |
| TATGATAA | 0.0434 ± 0.066 |
| ACACGTAG | -0.0191 ± 0.055 |
| CCATCGGG | -0.247 ± 0.14 |
| CGCCCCAA | 0.3051 ± 0.0025 |
| AGTATAAT | 0.307 ± 0.047 |
| GAGCATGC | 0.233 ± 0.065 |
| GCGCAAAC | 0.11 ± 0.026 |
| AGATATGG | 0.168 ± 0.027 |
| ACAACGGA | -0.0195 ± 0.029 |
| CACTCAAG | 0.0104 ± 0.039 |
| AATATACA | 0.272 ± 0.012 |
| TGTTTAAA | 0.278 ± 0.015 |
| ATATAACG | 0.302 ± 0.039 |
| ATATACGG | 0.0505 ± 0.015 |
| GAGGGTCC | -0.156 ± 0.027 |
| GGCCTCGA | -0.238 ± 0.045 |
| CCTTATTC | -0.0629 ± 0.052 |
| CCCACCCA | 0.364 ± 0.023 |
| ACACAGTG | 0.0818 ± 0.048 |

| Sequence | PBM 8-mer E-score |
| --- | --- |
| CCACCCCA | 0.254 ± 0.043 |
| ACTATCTC | -0.108 ± 0.18 |
| CATGGCTA | 0.245 ± 0.055 |
| ATTTATGA | 0.149 ± 0.03 |
| GATAAAAA | 0.17 ± 0.036 |
| GTCGGCAC | -0.0877 ± 0.06 |
| CCCAAAGC | -0.158 ± 0.047 |
| GCTTTTAA | -0.0089 ± 0.0068 |
| CTAACCAC | -0.0501 ± 0.043 |
| CTCGATCA | 0.0252 ± 0.013 |
| ATTAGGTA | 0.0384 ± 0.028 |
| GTATATGA | 0.0252 ± 0.077 |
| CTTGATAA | 0.0868 ± 0.0083 |
| ATATACTC | 0.0166 ± 0.11 |
| CTCATGAC | 0.0229 ± 0.022 |
| GTAACACA | 0.183 ± 0.032 |
| TAACGACA | 0.087 ± 0.0014 |
| AATTCCGA | -0.0265 ± 0.07 |
| ATACTTTG | 0.185 ± 0.015 |
| AACCATTG | -0.145 ± 0.014 |
| AGTTCCAA | -0.0402 ± 0.057 |
| CACACTAA | 0.172 ± 0.041 |
| AATCATGT | 0.239 ± 0.04 |
| GGACGTGA | -0.181 ± 0.05 |
| CGACGTGC | 0.00092 ± 0.063 |

| Sequence | PBM 8-mer E-score |
| --- | --- |
| ATTGCGCA | 0.124 ± 0.033 |
| TGTGCAAA | -0.0258 ± 0.033 |
| AGAACGCA | -0.0651 ± 0.016 |
| ATAGGGGA | 0.138 ± 0.033 |
| CCGCATCG | -0.258 ± 0.046 |
| CGAGGGGA | 0.021 ± 0.025 |
| GCCCACAC | 0.076 ± 0.018 |
| TCCCCCAA | -0.174 ± 0.034 |
| ACGAAAAG | 0.0249 ± 0.0051 |
| CCCCCGAA | -0.24 ± 0.13 |
| GCCATCAA | 0.193 ± 0.0031 |
| ACCGAGCT | -0.158 ± 0.00061 |
| GGAATACC | -0.138 ± 0.015 |
| AATTAATT | 0.242 ± 0.031 |
| AACTATAG | 0.212 ± 0.074 |
| ATACTGAC | 0.0362 ± 0.0098 |
| CTGGGTGA | -0.0861 ± 0.036 |
| CACAGAGC | -0.0473 ± 0.035 |
| TCCTTTAA | 0.0188 ± 0.023 |
| CCTCAGAG | -0.228 ± 0.044 |
| AATGCATT | 0.356 ± 0.017 |
| AGATTGGA | 0.0807 ± 0.089 |
